This passage reports binding signal results from publication PMC7862700, “An all-to-all approach to the identification of sequence-specific readers for epigenetic DNA modifications on cytosine”.

Common to all, as to experiment: DAPPL (digital affinity profiling via proximity ligation, sequencing); 10 mM Tris-HCl pH 7.5, 50 mM NaCl, 1 mM DTT, 4% glycerol, room temperature, 30 min; GST-TFs on glutathione beads, 16-mer random dsDNA library, 0.1% formaldehyde crosslink after washing; high values mean tight binding
Test [1] addresses T1, FEV (Homo sapiens, UniProt Q99581 1-238).
T1 sequence: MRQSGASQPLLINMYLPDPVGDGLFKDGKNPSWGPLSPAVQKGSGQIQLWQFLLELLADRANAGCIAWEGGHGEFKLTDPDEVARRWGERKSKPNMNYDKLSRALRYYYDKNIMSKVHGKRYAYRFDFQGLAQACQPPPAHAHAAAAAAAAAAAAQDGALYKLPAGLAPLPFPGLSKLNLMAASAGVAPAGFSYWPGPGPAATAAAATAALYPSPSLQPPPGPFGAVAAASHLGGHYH
The settings on record: protein: recombinant; tags: N-terminal GST; dsDNA, one strand shown. Put shortly: (§1)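 After expression in yeast as GST fusions, human transcription factors were bound to glutathione beads, DNA-barcoded and mixed with a tag-only sample. The pools were incubated with 200 nmole of a 16-mer random double-stranded DNA library in Tris/NaCl/DTT/glycerol buffer (30 min, room temperature), washed and crosslinked with 0.1% formaldehyde. Proximity ligation with BsaI/T4 ligase ran for 1 h at 37 °C, before PCR amplification and sequencing on an Illumina NextSeq500. Binding signal is a hexamer's read frequency for a factor divided by its frequency for the tag-only sample.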

The target in test [2] is ETV5 (Homo sapiens, UniProt P41161 1-510). The settings on record: protein: recombinant; tags: N-terminal GST; dsDNA, one strand shown. Put shortly: as §1
ETV5, sequence (P41161 whole entry): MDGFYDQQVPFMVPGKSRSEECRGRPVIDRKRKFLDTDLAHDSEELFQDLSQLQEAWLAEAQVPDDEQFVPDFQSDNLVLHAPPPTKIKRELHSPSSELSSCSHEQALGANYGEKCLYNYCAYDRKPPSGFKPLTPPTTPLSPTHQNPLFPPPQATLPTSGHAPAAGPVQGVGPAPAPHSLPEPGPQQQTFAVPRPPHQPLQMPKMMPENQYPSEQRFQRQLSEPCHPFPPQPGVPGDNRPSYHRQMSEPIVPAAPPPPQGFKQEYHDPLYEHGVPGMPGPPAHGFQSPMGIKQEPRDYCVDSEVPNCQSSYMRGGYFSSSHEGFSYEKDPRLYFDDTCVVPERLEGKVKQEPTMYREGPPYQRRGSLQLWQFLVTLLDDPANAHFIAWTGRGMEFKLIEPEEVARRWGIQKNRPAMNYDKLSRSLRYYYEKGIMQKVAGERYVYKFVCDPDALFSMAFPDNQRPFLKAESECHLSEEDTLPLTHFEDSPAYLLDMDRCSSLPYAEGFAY
Test [3] concerns the target HSF1 (Homo sapiens, UniProt Q00613 1-529). As to conditions: protein: recombinant; tags: N-terminal GST; chain copies: 3; dsDNA, one strand shown. In a few lines:
as §1

Test [4] has as its target T2, SPIC (Homo sapiens, UniProt Q8N5J4 1-248).
T2 sequence: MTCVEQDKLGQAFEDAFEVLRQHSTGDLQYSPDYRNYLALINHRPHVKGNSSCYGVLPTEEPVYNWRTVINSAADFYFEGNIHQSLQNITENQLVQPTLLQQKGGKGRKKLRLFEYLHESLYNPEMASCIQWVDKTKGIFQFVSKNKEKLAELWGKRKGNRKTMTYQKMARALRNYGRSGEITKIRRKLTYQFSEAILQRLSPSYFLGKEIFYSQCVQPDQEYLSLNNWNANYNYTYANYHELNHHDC
As to conditions: protein: recombinant; tags: N-terminal GST; dsDNA, one strand shown. In a few lines:
as §1

For test [5], the target named is ELF4 (Homo sapiens, UniProt Q99607 1-663). As to conditions: protein: recombinant; tags: N-terminal GST; dsDNA, one strand shown. Put shortly:
as §1

In test [6] the target is T3, ELK4 (Homo sapiens, UniProt P28324-2 1-405).
T3 sequence: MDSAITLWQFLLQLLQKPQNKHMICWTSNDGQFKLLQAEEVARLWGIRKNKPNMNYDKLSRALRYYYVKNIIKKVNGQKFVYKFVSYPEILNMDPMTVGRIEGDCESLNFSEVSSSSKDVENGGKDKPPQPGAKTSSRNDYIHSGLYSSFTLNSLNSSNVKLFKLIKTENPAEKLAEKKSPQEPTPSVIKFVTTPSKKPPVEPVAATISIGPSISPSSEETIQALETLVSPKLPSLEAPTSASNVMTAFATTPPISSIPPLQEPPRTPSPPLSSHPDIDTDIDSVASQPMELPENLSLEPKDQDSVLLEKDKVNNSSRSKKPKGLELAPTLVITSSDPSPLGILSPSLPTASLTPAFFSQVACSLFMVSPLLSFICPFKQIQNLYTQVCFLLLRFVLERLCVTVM
The settings on record: protein: recombinant; tags: N-terminal GST; dsDNA, one strand shown. In a few lines:
as §1

In test [7] the target is T4, ETV2 (Homo sapiens, UniProt O00321 1-342).
T4 sequence: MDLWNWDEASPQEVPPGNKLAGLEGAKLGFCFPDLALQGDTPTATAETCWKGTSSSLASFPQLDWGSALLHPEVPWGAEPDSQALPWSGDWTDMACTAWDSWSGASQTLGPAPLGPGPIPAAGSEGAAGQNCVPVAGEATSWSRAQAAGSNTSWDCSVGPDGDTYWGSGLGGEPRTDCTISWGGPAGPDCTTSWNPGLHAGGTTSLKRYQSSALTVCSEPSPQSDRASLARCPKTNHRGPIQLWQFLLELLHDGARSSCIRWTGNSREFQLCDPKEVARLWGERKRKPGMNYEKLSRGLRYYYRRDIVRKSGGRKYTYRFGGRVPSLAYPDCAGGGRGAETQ
The settings on record: protein: recombinant; tags: N-terminal GST; dsDNA, one strand shown. Put shortly:
as §1

In test [8] the target is T5, ELF3 (Homo sapiens, UniProt P78545 1-371).
T5 sequence: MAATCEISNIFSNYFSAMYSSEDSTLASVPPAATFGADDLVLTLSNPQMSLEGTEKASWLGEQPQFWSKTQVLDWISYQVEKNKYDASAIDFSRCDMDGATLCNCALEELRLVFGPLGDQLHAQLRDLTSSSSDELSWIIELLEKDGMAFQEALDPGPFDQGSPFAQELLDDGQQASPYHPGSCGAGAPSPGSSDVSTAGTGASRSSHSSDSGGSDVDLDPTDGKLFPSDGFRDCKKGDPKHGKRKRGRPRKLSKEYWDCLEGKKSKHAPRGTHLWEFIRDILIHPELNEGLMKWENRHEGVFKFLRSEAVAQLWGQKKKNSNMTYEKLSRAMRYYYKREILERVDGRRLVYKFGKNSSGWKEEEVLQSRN
As to conditions: protein: recombinant; tags: N-terminal GST; dsDNA, one strand shown. Put shortly: as §1

The target in test [9] is CRX (Homo sapiens, UniProt O43186 1-299). The settings on record: protein: recombinant; tags: N-terminal GST; dsDNA, one strand shown. In a few lines: as §1
CRX, sequence (O43186 whole entry): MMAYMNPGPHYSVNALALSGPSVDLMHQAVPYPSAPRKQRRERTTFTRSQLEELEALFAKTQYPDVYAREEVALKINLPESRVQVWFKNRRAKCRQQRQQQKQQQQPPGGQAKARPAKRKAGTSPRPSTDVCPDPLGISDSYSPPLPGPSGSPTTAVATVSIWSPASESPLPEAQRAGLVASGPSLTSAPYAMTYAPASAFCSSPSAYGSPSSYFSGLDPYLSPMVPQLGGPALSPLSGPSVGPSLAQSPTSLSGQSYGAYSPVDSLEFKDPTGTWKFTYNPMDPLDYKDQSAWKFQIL
The target in test [10] is ETV1 (Homo sapiens, UniProt P50549 1-477). The settings on record: protein: recombinant; tags: N-terminal GST; dsDNA, one strand shown. In a few lines: as §1
ETV1, sequence (P50549 whole entry): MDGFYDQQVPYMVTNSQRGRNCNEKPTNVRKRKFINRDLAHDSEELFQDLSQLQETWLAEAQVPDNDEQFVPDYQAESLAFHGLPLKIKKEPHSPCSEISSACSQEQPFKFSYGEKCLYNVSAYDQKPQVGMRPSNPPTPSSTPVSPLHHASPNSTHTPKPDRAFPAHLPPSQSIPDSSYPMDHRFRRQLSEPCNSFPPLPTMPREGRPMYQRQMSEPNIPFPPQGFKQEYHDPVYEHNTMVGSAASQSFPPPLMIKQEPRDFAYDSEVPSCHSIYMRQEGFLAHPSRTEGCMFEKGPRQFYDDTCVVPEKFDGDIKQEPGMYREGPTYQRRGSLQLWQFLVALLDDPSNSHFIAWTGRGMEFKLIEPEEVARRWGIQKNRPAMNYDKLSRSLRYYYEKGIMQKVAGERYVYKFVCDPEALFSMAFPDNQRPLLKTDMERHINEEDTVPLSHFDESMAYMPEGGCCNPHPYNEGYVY
Test [11] has as its target T6, ERF (Homo sapiens, UniProt P50548 1-548).
T6 sequence: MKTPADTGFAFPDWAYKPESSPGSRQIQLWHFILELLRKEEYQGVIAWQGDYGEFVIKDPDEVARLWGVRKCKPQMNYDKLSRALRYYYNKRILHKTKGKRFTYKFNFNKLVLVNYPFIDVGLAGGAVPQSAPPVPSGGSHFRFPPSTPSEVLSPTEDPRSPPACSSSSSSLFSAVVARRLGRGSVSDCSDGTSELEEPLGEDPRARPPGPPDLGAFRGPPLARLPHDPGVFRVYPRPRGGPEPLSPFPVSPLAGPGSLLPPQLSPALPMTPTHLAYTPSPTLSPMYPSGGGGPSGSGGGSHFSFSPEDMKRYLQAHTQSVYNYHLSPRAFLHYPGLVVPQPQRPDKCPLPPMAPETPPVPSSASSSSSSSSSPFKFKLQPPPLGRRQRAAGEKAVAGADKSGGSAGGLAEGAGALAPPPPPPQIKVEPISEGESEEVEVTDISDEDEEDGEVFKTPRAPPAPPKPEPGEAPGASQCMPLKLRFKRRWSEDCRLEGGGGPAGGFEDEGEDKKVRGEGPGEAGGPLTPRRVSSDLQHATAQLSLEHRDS
The settings on record: protein: recombinant; tags: N-terminal GST; dsDNA, one strand shown. In a few lines: as §1

For test [12], the target named is T7, ETV3L (Homo sapiens, UniProt Q6ZN32 1-361).
T7 sequence: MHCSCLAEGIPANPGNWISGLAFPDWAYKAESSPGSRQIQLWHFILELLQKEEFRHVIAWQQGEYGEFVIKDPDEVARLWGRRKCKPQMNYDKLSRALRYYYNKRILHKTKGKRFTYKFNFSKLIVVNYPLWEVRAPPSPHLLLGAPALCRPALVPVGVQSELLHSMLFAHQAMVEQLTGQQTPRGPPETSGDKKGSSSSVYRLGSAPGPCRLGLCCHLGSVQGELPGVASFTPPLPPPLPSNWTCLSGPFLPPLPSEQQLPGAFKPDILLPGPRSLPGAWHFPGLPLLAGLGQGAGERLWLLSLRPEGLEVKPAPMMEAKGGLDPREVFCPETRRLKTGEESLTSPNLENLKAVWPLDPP
The settings on record: protein: recombinant; tags: N-terminal GST; dsDNA, one strand shown. In a few lines: as §1

Test [13] addresses T8, ETS2 (Homo sapiens, UniProt P15036 1-469).
T8 sequence: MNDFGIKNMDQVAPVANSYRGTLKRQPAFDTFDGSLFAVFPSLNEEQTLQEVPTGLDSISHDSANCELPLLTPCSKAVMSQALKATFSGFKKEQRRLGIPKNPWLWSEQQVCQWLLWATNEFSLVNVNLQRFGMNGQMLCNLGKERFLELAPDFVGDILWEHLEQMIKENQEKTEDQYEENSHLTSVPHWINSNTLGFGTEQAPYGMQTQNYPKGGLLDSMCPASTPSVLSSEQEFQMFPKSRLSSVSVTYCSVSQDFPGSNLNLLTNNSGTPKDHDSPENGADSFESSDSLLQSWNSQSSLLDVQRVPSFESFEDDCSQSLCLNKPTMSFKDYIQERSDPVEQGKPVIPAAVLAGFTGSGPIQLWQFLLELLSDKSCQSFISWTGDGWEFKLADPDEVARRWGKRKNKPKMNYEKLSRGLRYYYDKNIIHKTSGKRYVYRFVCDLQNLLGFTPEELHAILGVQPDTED
As to conditions: protein: recombinant; tags: N-terminal GST; dsDNA, one strand shown. Put shortly: as §1

In test [14] the target is T9, SPDEF (Homo sapiens, UniProt O95238 1-335).
T9 sequence: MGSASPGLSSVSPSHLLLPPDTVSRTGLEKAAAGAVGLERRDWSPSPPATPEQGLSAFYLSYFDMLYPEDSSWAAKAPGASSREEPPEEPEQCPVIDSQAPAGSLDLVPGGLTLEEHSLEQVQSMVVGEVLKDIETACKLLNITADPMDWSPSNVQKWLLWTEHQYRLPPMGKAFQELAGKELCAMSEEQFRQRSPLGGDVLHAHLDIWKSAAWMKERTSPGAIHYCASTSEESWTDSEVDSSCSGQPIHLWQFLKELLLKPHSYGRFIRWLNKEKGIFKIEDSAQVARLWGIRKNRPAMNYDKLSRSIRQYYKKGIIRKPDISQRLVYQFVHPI
The settings on record: protein: recombinant; tags: N-terminal GST; dsDNA, one strand shown. Put shortly: as §1

Test [15] deals with T10, ETV7 (Homo sapiens, UniProt Q9Y603 1-341).
T10 sequence: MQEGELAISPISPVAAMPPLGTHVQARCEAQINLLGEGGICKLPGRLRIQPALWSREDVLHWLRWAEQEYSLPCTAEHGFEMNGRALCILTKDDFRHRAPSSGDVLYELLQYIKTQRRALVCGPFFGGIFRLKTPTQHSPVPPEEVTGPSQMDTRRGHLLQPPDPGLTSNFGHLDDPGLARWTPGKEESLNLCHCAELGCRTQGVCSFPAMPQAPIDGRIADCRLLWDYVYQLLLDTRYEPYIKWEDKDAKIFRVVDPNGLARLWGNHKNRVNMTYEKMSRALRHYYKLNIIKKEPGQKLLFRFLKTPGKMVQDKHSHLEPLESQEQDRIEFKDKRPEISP
As to conditions: protein: recombinant; tags: N-terminal GST; dsDNA, one strand shown. Put shortly: as §1

Test [16] concerns the target T11, ELF5 (Homo sapiens, UniProt Q9UKW6-2 1-255).
T11 sequence: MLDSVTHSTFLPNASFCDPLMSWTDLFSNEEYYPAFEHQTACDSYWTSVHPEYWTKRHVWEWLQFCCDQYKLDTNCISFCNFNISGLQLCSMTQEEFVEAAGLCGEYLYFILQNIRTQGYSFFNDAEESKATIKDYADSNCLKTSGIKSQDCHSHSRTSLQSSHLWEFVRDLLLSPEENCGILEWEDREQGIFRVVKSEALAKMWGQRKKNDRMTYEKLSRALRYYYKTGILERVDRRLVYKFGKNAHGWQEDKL
The settings on record: protein: recombinant; tags: N-terminal GST; dsDNA, one strand shown. In a few lines: as §1

The target of test [17] is T12, ETV3 (Homo sapiens, UniProt P41162-2 1-143).
T12 sequence: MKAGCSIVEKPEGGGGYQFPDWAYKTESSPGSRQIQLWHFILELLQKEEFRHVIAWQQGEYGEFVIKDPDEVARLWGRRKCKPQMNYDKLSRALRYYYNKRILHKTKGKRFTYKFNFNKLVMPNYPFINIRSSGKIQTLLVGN
As to conditions: protein: recombinant; tags: N-terminal GST; dsDNA, one strand shown. In a few lines:
as §1

The target of test [18] is ETV6 (Homo sapiens, UniProt P41212 1-452). The settings on record: protein: recombinant; tags: N-terminal GST; dsDNA, one strand shown. Put shortly: as §1
ETV6, sequence (P41212 whole entry): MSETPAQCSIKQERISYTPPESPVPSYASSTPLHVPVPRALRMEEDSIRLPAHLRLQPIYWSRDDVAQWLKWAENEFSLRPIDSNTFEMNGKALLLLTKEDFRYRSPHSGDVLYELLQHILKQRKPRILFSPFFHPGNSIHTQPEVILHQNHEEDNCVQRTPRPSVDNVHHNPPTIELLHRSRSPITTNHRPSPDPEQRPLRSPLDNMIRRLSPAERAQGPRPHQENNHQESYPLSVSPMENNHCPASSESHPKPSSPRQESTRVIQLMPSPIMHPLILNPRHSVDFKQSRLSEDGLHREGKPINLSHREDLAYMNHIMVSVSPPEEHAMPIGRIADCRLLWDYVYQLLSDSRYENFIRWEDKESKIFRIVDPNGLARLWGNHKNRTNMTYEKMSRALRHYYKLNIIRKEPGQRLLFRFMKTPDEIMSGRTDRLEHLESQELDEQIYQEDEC

HSF1, sequence (Q00613 whole entry): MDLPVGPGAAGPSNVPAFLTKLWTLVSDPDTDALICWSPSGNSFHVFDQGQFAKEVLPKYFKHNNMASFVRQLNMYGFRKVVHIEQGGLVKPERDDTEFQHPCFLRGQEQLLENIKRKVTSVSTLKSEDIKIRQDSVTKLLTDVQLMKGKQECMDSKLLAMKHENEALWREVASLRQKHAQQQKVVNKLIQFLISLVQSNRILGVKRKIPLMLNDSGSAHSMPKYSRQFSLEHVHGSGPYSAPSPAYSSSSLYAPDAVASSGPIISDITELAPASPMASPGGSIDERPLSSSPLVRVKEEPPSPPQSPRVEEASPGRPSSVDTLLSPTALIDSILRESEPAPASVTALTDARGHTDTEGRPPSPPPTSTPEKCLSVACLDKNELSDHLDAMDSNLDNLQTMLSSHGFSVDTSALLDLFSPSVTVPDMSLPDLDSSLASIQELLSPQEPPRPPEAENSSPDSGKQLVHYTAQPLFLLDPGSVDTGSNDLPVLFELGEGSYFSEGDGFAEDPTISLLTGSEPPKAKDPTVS
ELF4, sequence (Q99607 whole entry): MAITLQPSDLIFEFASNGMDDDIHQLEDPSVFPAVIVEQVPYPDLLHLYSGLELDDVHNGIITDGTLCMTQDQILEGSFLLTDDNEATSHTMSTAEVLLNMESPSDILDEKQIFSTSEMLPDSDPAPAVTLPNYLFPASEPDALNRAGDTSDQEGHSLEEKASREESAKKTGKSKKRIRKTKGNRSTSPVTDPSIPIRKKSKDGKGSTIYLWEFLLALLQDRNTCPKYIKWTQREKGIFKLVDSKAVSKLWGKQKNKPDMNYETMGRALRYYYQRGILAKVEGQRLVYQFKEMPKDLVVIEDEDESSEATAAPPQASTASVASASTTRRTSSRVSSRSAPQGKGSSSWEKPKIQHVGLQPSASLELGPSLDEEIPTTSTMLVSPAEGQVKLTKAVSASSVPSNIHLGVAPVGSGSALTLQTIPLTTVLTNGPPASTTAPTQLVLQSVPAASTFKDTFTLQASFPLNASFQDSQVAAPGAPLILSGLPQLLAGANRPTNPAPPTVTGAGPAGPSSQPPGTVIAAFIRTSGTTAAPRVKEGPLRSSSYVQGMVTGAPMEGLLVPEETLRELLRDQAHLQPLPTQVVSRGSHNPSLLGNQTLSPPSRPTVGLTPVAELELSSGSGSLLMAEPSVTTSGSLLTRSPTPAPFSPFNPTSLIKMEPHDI

Consider GCCCTT, for which the binding signal in test [1] was 1.19 fold enrichment (6-mer frequency, TF over GST control); in test [2], 1.16 fold enrichment (6-mer frequency, TF over GST control); in test [3] it was 1.11 fold enrichment (6-mer frequency, TF over GST control); in [4] it was 1.1 fold enrichment (6-mer frequency, TF over GST control); in test [5] it was 1.13 fold enrichment (6-mer frequency, TF over GST control); in test [6], 1.19 fold enrichment (6-mer frequency, TF over GST control). Also, the binding signal was 1.28 fold enrichment (6-mer frequency, TF over GST control) in test [7]; 1.29 fold enrichment (6-mer frequency, TF over GST control) in test [8]; 1.06 fold enrichment (6-mer frequency, TF over GST control) in [9]; 1.17 fold enrichment (6-mer frequency, TF over GST control) in [10]; 1.11 fold enrichment (6-mer frequency, TF over GST control) in test [11]; 1.16 fold enrichment (6-mer frequency, TF over GST control) in [12]. Also, the binding signal was 1.15 fold enrichment (6-mer frequency, TF over GST control) in [13]; 1.26 fold enrichment (6-mer frequency, TF over GST control) in test [14]; 1.07 fold enrichment (6-mer frequency, TF over GST control) in test [15]; 1.09 fold enrichment (6-mer frequency, TF over GST control) in [16]; 1.14 fold enrichment (6-mer frequency, TF over GST control) in [17]; 1.27 fold enrichment (6-mer frequency, TF over GST control) in test [18].
